About 79,000 compounds went through this panel and 15% of them were active in at least one assay; those are over-represented in the sample as a whole. A number with no mark means an inactive call. Calls of active or inactive are those of the source. No stated cut-off is given here; in the data, active means growth inhibition above about 70%; inactive means the rest.
Legend:
[1] = NCI Yeast Anticancer Drug Screen. Data for the rad50 strain (AID 155);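 further: 0% = growth of vehicle-only cultures of the same strain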; settings: S. cerevisiae rad50 strain growth inhibition; at 50.0 µM; active compounds read high
Procedure, shortened: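 A DNA repair-deficient yeast mutant serves as the test organism; compound-induced growth inhibition is calculated against vehicle-treated cells.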

[2] = NCI Yeast Anticancer Drug Screen. Data for the mec2-1 strain (AID 157); settings: S. cerevisiae mec2-1 strain, at 50.0 µM, active compounds read high
Procedure, shortened: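 Yeast mec2-1 mutant treated with compound. Readout: growth inhibition vs vehicle controls.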

[3] = NCI Yeast Anticancer Drug Screen. Data for the cln2 rad14 strain (AID 165);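 further: 0% = growth equal to vehicle treated cultures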; settings: S. cerevisiae cln2 rad14 strain, at 50.0 µM, active compounds read high
Procedure, shortened: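 cln2 rad14 yeast strain; compound exposure; growth inhibition read vs vehicle controls.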

[4] = NCI Yeast Anticancer Drug Screen. Data for the bub3 strain (AID 167); settings: S. cerevisiae bub3 mutant strain, at 50.0 µM, active compounds read high
Procedure, shortened: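 Inhibition values come from growth of compound-treated mutant yeast normalised to vehicle-treated controls.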

[5] = NCI Yeast Anticancer Drug Screen. Data for the mlh1 rad18 strain (AID 175); settings: S. cerevisiae mlh1 rad18 strain growth inhibition; at 50.0 µM; active compounds read high
Procedure, shortened: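 Yeast w/ defined DNA-repair lesions; compound exposure; growth vs vehicle controls → % inhibition.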

[6] = NCI Yeast Anticancer Drug Screen. Data for the sgs1 mgt1 strain (AID 161);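 further: 0% = growth of cultures given vehicle only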; settings: S. cerevisiae sgs1 mgt1 strain, at 50.0 µM, active compounds read high
Procedure, shortened: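 Genetically altered yeast, compound exposure, growth inhibition relative to vehicle.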

Row | Compound | growth inhibition [1] | growth inhibition [2] | growth inhibition [3] | growth inhibition [4] | growth inhibition [5] | growth inhibition [6]
1 | c1ccc([As](c2ccccc2)c2ccccc2)cc1 | 0.75% | -0.95% | -3.3% | -3.95% | 5.05% | 
2 | C=C1C(=O)OC2CC3(C)OC3C3OC3C3=CC(OC3=O)C12 (stereo not drawn) | 18.9% | 34.7% | 29.6% | 41.4% | 38.1% | 
3 | CC(SC(C)C(=O)N/N=C/c1ccc(N(CCCl)CCCl)cc1)C(=O)N/N=C\c1ccc(N(CCCl)CCCl)cc1 (stereo not drawn) | -0.45% | -0.55% | -10.7% | 5.05% |  | 
4 | COc1ccc(NC(=O)COc2cccc(Cl)c2)cc1S(=O)(=O)F | 3.95% | 32.1% | -2.65% | 30.1% | 1.15% | 
5 | O=C(CCl)Oc1ccccc1 | -47.1% | -33.5% | -10.8% | -59.5% | -28.1% | 
6 | CCN(CC)[P+](C1=C(Cl)C(=O)C(Cl)=C(Cl)C1=O)(N(CC)CC)N(CC)CC | 1.25% | -12% | -19.5% | 8.45% | -17.5% | 
7 | CC(=O)Nc1ccc([N+](=O)[O-])c(C(F)(F)F)c1 | -4.2% | -6.4% | 13.1% | -3.9% | 6.05% | 
8 | CN(C)C(=O)Oc1cc(O)cc([N+](=O)[O-])c1 | -5.45% | -11.1% | -6.35% | 24.1% | -28.1% | 
9 | O=C(Nc1ccccc1)Nc1ccc(N(CCCl)CCCl)cc1 | 21.8% | 18.6% | 13.5% | 13.7% | 31.8% | 
10 | [C-]#[O+].[C-]#[O+].[C-]#[O+].[C-]#[O+].[Cr].c1ccc([PH+](CC[PH+](c2ccccc2)c2ccccc2)c2ccccc2)cc1 | 11.7% | 4.85% | 15.2% | 0.35% | 20.4% | 
11 | CP(C)CC[PH+](CC[PH+](C)C)CC[PH+](C)C.[C-]#[O+].[C-]#[O+].[W] | -1.25% | -6.35% | 24.4% | -0.45% | -0.9% | 
12 | COc1cc2c(cc1O)CNCC2c1ccc(O)c(C)c1 (stereo not drawn) | -10.8% | -14.6% | -13.8% | -11.4% | -4.7% | 
13 | S=C(Nc1ccccc1)N1CC1 | -7.85% | -22.3% | -11.9% | -6.15% | -17.4% | 
14 | CCOP(=O)(OCC)C(C#N)Cc1ccccc1OC (stereo not drawn) | 20.6% | 4.15% | -18.1% | 3.3% | 12.7% | 
15 | NNC(=O)NNC(=O)NN | -5.95% | -3.1% |  | -8.25% | 9.9% | -12.3%
16 | [C-]#[O+].[C-]#[O+].[C-]#[O+].[C-]#[O+].[Mo].c1ccc([As](CC[As](c2ccccc2)c2ccccc2)c2ccccc2)cc1 | 3.4% | -0.4% | -5.7% | 1.15% | 6.6% | 
17 | CCCCCSP(SCCCCC)c1ccccc1 | 79.8% (active) | 67.3% | 37.6% | 40.4% | 61.8% | 
18 | O=C(CC(=O)c1ccccc1)c1ccccc1.O=C(CC(=O)c1ccccc1)c1ccccc1.[Pd] | 20.5% | 4.9% |  | 6.05% | 19.8% | 
19 | C1C[N-]CC[N-]1.C1C[N-]CC[N-]1.[Zn] | 98.7% (active) | 99.5% (active) | 98.8% (active) | 99.4% (active) | 99.3% (active) | 
20 | O=NN1CCCNCC1 | -4.2% | -14.9% | -42.4% | 15.4% | 4.25% | 
21 | CCCCC1(CCO)C(=O)NC(=O)NC1=O | -12.1% | -2.65% | -19.1% | 28.4% | -20.6% | 
22 | CCC(Cl)COP(=O)(OCC(Cl)CC)C(CC)OP(=S)(OCC(Cl)CC)OCC(Cl)CC (stereo not drawn) | 16.6% | 11.3% | 94.8% (active) | 57.5% | 20.9% | 
23 | CC1CS1 (stereo not drawn) | -5.7% | 4.8% | 2.9% | 12.2% | -11.1% | 
24 | N/C(=N\NC(=O)c1ccc([N+](=O)[O-])cc1)N[N+](=O)[O-] | -11.1% | -12.2% | 28.8% | 11.2% | 1.75% | 

— PubChem BioAssay (NCI)
